According to PubChem BioAssay (NCATS):
Results filed as inconclusive are left out. A number with no mark means an inactive call. The source made the active and inactive calls. The call rests on the fitted dose curve; in most records, active means well fitted cell-killing curve with a large enough effect; inconclusive means small, poorly fitted or top-dose-only effect, or effect the other way; inactive means no such curve, though single readings can be large or run the other way.

assay: Viability qHTS for spleen associated tyrosine kinase inhibitor (SYKi) naive MV4-11 cells (AID 1963823); conditions: MV4-11 AML viability, CellTiter-Glo luminescence, 72 h; series mostly up to 45 µM; viability (% of control): at the top concentration; further: nearly all actives have a fitted effect of over 40% in size
Method in brief: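 qHTS, SYK inhibitor-naive MV4-11; 500 cells/well; 72 hr compound exposure, 37 C; CellTiter-Glo added, 10 min RT; luminescence read.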
Potency means the concentration at half of the fitted maximal effect.

SMILES | viability (% of control) | Potency
Cc1ccc2c(c1)[C@H]1CN(C)CC[C@H]1N2C(=O)CSc1nnnn1-c1ccc(Cl)cc1 | 77.1% | –
CO[C@H]1[C@@H](O)[C@@H](C)O[C@@H](O[C@@H]2C=C3C(OC(C)=O)CC4(O)C(CC[C@]5(C)[C@@H](C6=CC(=O)OC6)CC[C@]45O)[C@@]3(C)CC2)[C@@H]1O (stereo partly drawn) | – | 68.5 nM (active)
COC1CC(O[C@H]2CC[C@]3(C)C4CC[C@]5(C)[C@@H](C6=CC(=O)OC6)[C@@H](OC(C)=O)C[C@]5(O)C4CC[C@@H]3C2)OC(C)C1O[C@@H]1O[C@H](CO)[C@@H](O)[C@H](O)[C@H]1O (stereo partly drawn) | – | 306 nM (active)
C[C@@]12C[C@@H](c3ccoc3)OC(=O)C1CC[C@]1(C)[C@H]2[C@H]2C=C[C@]1(O)C(=O)O2 (stereo partly drawn) | 81.4% | –
COC(=O)[C@@]1(C)C(=O)C=C[C@]2(C)c3c(O)cc(C(C)C)cc3[C@H](O)[C@@H](OC(C)=O)C12 (stereo partly drawn) | – | 11200 nM (active)
C[C@]12CC[C@H](O[C@@H]3O[C@H](CO)[C@@H](O)[C@H](O)[C@H]3O[C@@H]3O[C@H](CO)[C@@H](O)[C@H](O)[C@H]3O)CC1=CC[C@@H]1[C@@H]2CC[C@]2(C)[C@@H](C3=CC(=O)OC3)CC[C@]12O | – | 6110 nM (active)
CCCCCCn1c(=O)c(C(=O)Nc2ccc(C(=O)OCCC)cc2)c(O)c2ccccc21 | 62.6% [at 9.25 µM] | –
COC1CC(OC2CCC3(C=O)C(CCC4C3CCC3(C)C(C5=CC(=O)OC5)CCC43O)C2)OC(C)C1O (stereo not drawn) | – | 89.3 nM (active)
COC(=O)C1(C)CCC(=O)C2(C)c3c(O)cc(C(C)C)cc3C(O)C(OC(C)=O)C12 (stereo not drawn) | 87% [at 17.3 µM] | –
CC(C)C(=O)O[C@H]1[C@@H]2[C@H](C)C(=O)O[C@@H]2C[C@@H](C)[C@@H]2C=CC(=O)[C@]21C | – | 3600 nM (active)
CCCN1CCO[C@H]2c3cc(O)ccc3OC[C@@H]21 | 70.2% | –
N#CC(OC1OC(COC2OC(CO)C(O)C(O)C2O)C(O)C(O)C1O)c1ccccc1 (stereo not drawn) | 82% [at 17.3 µM] | –
CCCCCCCCC(=O)NCc1ccc(O)c(OC)c1 | 13.3% | –
Cc1c(N2C(=O)[C@@H]3[C@H](O)CCN3C2=O)ccc(C#N)c1Cl | 79.1% | –
C[C@H]1C(=O)O[C@@H]2CCN3CC=C(COC(=O)[C@](C)(O)[C@]1(C)O)[C@H]23 | 77.6% | –
CN1CCCCC1Cn1cc(C(=O)c2cc([N+](=O)[O-])ccc2I)c2ccccc21 (stereo not drawn) | – | 14600 nM (active)
O=C(NCCN1CCC2(CC1)C(=O)NCN2c1cccc(F)c1)c1ccc2ccccc2c1 | – | 9200 nM (active)
CCN1C[C@]2(COC(=O)c3ccccc3N3C(=O)C[C@H](C)C3=O)CC[C@H](OC)[C@@]34[C@@H]5C[C@H]6[C@H](OC)[C@@H]5[C@](O)(C[C@@H]6OC)[C@](O)([C@@H](OC)[C@H]23)[C@@H]14 | 94% | –
COC1CC(O[C@H]2CC[C@]3(C=O)C4CC[C@]5(C)[C@@H](C6=CC(=O)OC6)CC[C@]5(O)[C@@H]4CC[C@@H]3C2)OC(C)C1O[C@@H]1O[C@H](CO)[C@@H](O[C@@H]2O[C@H](CO)[C@@H](O)[C@H](O)[C@H]2O)[C@H](O)[C@H]1O (stereo partly drawn) | – | 174 nM (active)

SMILES | viability (% of control) | Potency
CC1=C[C@H]2O[C@@H]3[C@H](O)[C@@H](O)[C@](C)([C@@]2(CO)C[C@@H]1O)[C@]31CO1 | – | 820 nM (active)
CC1=CC(=O)[C@@H](O)[C@]2(C)C3[C@@H](O)[C@@H]4OC(=O)[C@@H]([C@H]4C)[C@]3(C)C(=O)C[C@@H]12 (stereo partly drawn) | – | 904 nM (active)
COc1ccc(CCNCc2ccc(OC)c3ccccc23)cc1 | – | 9200 nM (active)
CC1C/C=C/C(O)C(O)CC/C=C/c2cc(O)cc(O)c2C(=O)O1 (stereo not drawn) | – | 5700 nM (active)
CO[C@H]1[C@H](O)[C@H](O[C@H]2CC[C@]3(C)C4CC[C@]5(C)[C@H](C6=CC(=O)OC6)CC[C@]5(O)C4CC[C@@H]3C2)O[C@@H](C)[C@@H]1O (stereo partly drawn) | – | 25.2 nM (active)
CC(C)(O)/C=C/C(=O)[C@](C)(O)[C@H]1[C@H](O)C[C@@]2(C)[C@@H]3CC=C4[C@@H](C[C@H](O)C(=O)C4(C)C)[C@]3(C)C(=O)C[C@]12C | – | 317 nM (active)
CC1N=C(N)OC1c1ccccc1 (stereo not drawn) | 84.4% [at 91.9 µM] | –
CC[C@H](C)[C@H](NC(=O)[C@H]1CCCCN1C)C(=O)N(COC(=O)CC(C)C)[C@H](C[C@@H](OC(C)=O)c1nc(C(=O)N[C@@H](Cc2ccc(O)cc2)C[C@H](C)C(=O)O)cs1)C(C)C | – | 0.4 nM (active)
NC(=O)c1ncn2c1CN=C(c1ccccc1Br)c1cc(F)ccc1-2 | – | 20600 nM (active)
C[C@H]1O[C@@H](n2cnc3c(N)ncnc32)C[C@@H]1O | 38.1% | –
COc1ccc2c(c1)[nH]c1c(C)nccc12 | – | 13000 nM (active)
Nc1ccn(C[C@@H](CO)OCP(=O)(O)O)c(=O)n1 | 57.6% [at 9.25 µM] | –
CC1=CC(=O)[C@@H](O)[C@@]2(C)C1C[C@H]1OC(=O)[C@H](O)[C@@]3(O)[C@@H](C)[C@@H](O)[C@H](O)C2[C@@]13C (stereo partly drawn) | – | 2020 nM (active)
CC(C)[C@H]1OC(=O)[C@H](Cc2ccccc2)N(C)C(=O)[C@@H](C(C)C)OC(=O)[C@H](Cc2ccccc2)N(C)C(=O)[C@@H](C(C)C)OC(=O)[C@H](Cc2ccccc2)N(C)C1=O | – | 3850 nM (active)
O=C1CN=C(c2ccccc2Cl)c2cc(Br)ccc2N1 | 66.5% | –
Clc1cccc(SC2CCNCC2)n1 | 77% | –
COC1CC(O[C@H]2CC[C@@]3(C)C(CCC4C3CC[C@]3(C)C(C5=CC(=O)OC5)CCC43O)C2)OC(C)C1OC1OC(COC2OC(CO)C(O)C(O)C2O)C(O)C(O)C1O (stereo partly drawn) | – | 1230 nM (active)
C/C=C(\C)C(=O)O[C@H]1CC2C(=C1C)[C@H]1OC(=O)[C@](C)(O)[C@]1(O)[C@H](OC(=O)CCC)C[C@@]2(C)OC(C)=O (stereo partly drawn) | – | 1780 nM (active)
C[C@@H]1O[C@@H](OC2CCC3(C=O)C(CCC4C3CCC3(C)C(C5=CC(=O)OC5)C(O)CC43O)C2)[C@H](O)[C@H](O)[C@H]1O[C@@H]1O[C@H](CO)[C@@H](O)[C@H](O)[C@H]1O (stereo partly drawn) | – | 2170 nM (active)
